Test results published in the supplement of paper PMC3334620.
In all, about 33,000 sequences were measured (“E-score (-0.5 to 0.5)”: median about -0.056, highest 2% from about 0.38 on). Many of the other results were omitted from the sample, so the highest values are more common in it than they were.

Each sequence was assayed against Stb4 (UniProt P50104) (assay: PBM E-score (8-mer binding enrichment) (E-score (-0.5 to 0.5)); higher = stronger / more preferred TF binding). Settings: protein concentration: 200 nM; construct: GST-DNA-binding domain.
How it was run: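 Masliner-normalised scans of fluorescent anti-GST signal were the basis for scoring. That signal came from GST-tagged yeast transcription factors applied at about 100-200 nM to double-stranded universal all-10-mer Agilent arrays on fresh or once-stripped slides. Each ungapped eight-base word, pooled with its reverse complement, received an E-score from the Universal PBM Analysis Suite.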

Sequence of UniProt P50104 (P50104 whole entry, the tested form may be a part): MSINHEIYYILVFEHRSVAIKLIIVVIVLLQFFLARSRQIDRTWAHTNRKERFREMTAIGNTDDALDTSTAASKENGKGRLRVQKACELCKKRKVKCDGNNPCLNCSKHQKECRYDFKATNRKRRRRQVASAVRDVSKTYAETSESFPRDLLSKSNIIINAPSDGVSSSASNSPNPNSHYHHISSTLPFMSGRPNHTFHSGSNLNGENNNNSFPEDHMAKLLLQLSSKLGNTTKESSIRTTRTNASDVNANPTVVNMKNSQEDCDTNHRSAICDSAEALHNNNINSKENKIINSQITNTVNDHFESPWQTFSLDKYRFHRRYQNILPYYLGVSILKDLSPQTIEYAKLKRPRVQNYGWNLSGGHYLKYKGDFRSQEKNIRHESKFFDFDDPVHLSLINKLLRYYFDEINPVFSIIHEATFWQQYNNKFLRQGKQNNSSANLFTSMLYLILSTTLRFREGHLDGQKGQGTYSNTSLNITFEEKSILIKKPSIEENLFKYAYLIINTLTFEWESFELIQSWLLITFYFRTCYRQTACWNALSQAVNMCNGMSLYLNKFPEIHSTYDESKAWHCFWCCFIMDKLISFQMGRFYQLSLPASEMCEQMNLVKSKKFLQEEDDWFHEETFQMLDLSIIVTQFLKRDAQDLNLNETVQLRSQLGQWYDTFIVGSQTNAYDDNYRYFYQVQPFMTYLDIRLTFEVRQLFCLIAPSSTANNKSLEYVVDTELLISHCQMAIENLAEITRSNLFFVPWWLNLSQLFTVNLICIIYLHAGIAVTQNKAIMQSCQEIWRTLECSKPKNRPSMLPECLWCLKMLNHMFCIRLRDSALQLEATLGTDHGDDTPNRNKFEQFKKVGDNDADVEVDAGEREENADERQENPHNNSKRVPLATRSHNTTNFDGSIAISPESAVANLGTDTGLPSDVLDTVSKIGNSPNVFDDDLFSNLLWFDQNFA

Row | Sequence | PBM E-score
1 | GACAAAAC | -0.0388
2 | ACATAATA | -0.153
3 | TCGCCGAA | 0.32
4 | ACATAGAG | -0.166
5 | AATGGTTG | 0.02
6 | GTTCTGAA | -0.216
7 | CGCGAACC | 0.166
8 | AGAATAAA | -0.194
9 | CGCCGGAG | 0.168
10 | GCCTTCAA | -0.13
11 | CAGGCACA | -0.178
12 | CAGCTCGG | 0.392
13 | TCGAAAAA | -0.00854
14 | CAGGATAA | -0.12
15 | AGAGCCGG | 0.24
16 | GATCGTAA | -0.0241
17 | CCGGGCCC | 0.303
18 | CTGAGATC | -0.0537
19 | CCGGATGC | 0.396
20 | ATTCCGGA | 0.405
21 | AACTGTGC | -0.157
22 | CTAGCCGC | 0.21
23 | ATAACGCA | -0.0729
24 | AACCAAGC | -0.109
25 | GCGTCGTA | 0.0854
26 | AGCGGAAC | 0.316

Row | Sequence | PBM E-score
27 | ATACGGGA | 0.237
28 | AAAACCCA | -0.0723
29 | AGTTCGTA | 0.0255
30 | CCGAACAA | 0.425
31 | CGCTCGTA | -0.176
32 | CGGGAAGA | 0.401
33 | ACGAGTTC | -0.00258
34 | CACGAGAA | -0.167
35 | GGAGGTAC | 0.112
36 | ACGTTCAG | -0.252
37 | CCTCCGAC | 0.209
38 | AAATGCGC | -0.041
39 | GGGGAATA | -0.0405
40 | GAATGGTC | 0.0599
41 | GCTGGGAC | -0.117
42 | GTTCCGCA | 0.293
43 | GAAGCCGA | 0.401
44 | AATTTCCG | 0.425
45 | ACCGAGCA | 0.374
46 | ATAGCCGA | 0.442
47 | CGGAAGCC | 0.41
48 | CCGGAAGA | 0.389
49 | GTTCCGGA | 0.435
50 | CACGCATG | -0.209
51 | ACGGCCCG | 0.284
52 | ACTGATCT | -0.0326

Row | Sequence | PBM E-score
53 | ATTTTCGC | -0.0335
54 | AGATACTG | -0.169
55 | AAATGCGT | -0.129
56 | AAACTCGC | -0.0551
57 | CGGATCAC | 0.397
58 | GACCCCGA | 0.288
59 | ACGAAGGC | -0.0627
60 | AAAGCAAG | 0.149
61 | CAATTGGA | -0.112
62 | CCGGAAAA | 0.441
63 | ATACGAAT | -0.0803
64 | GGAGGATA | -0.0736
65 | ATTTATGC | -0.126
66 | AACGGATC | 0.306
67 | CTCCATTA | -0.148
68 | TCCGACGA | 0.386
69 | ACCCGGAG | 0.373
70 | ACACCAAT | 0.00344
71 | CACCCGGG | 0.323
72 | AGATCTGG | -0.188
73 | CTTCTGTC | -0.158
74 | GTTTAGAA | -0.0425
75 | CAGTTCGA | -0.262
76 | TCCGTTAA | 0.259
77 | CGAACCGA | 0.397
78 | ATTATCTC | 0.0642

Row | Sequence | PBM E-score
79 | CCGCAAGA | 0.151
80 | TGCCACCA | -0.374
81 | CGGATCCA | 0.36
82 | GGGAACGA | 0.0562
83 | GCTTTCAC | -0.148
84 | GTACCCAA | -0.0334
85 | ACTTTCGA | -0.0194
86 | AGGCAGTC | -0.144
87 | CTCCGAAC | 0.427
88 | TAAGTTGA | -0.103
89 | AACGAGCT | -0.256
90 | CGGATCGC | 0.361
91 | ATCGGGAA | 0.412
92 | ACAGACCT | 0.00106
93 | CCGGGAAC | 0.381
94 | ACCATCCT | -0.249
95 | ATCGGACC | 0.308
96 | TCCAAAAA | 0.0234
97 | TAGGAAGA | -0.21
98 | CCTATTCA | -0.0251
99 | ACGCTTTG | 0.035
100 | CACGAGGC | -0.131
101 | TATCGGCA | 0.326
102 | GTACCCGA | 0.437
103 | CCGCTGAC | 0.0389
104 | GTCTGCTA | -0.0233

Row | Sequence | PBM E-score
105 | CGCGCCAG | 0.104
106 | CGGTCCAG | -0.0508
107 | GCGCATTA | 0.00939
108 | AGATTTAG | -0.0774
109 | GCGGCCGA | 0.217
110 | GCGAGGCC | -0.243
111 | CTTCCGTA | 0.379
112 | CGTCCGAG | 0.257
113 | CGCCGAGC | 0.39
114 | ATCTCGCG | -0.0115
115 | ACGCTACC | 0.00891
116 | CCCTTCGG | 0.401
117 | ACGGACGC | -0.0449
118 | GATTTTAC | 0.0329
119 | GCTTTCAA | -0.0547
120 | CCATAAGG | -0.314
121 | TCTCGTAA | 0.00218
122 | CGTTCGTA | -0.0524
123 | GGGATATA | 0.168
124 | AGTCCGAC | 0.11
125 | CCTTGTGA | -0.0811
126 | ATTCCGTC | 0.285
127 | GATGCCAC | -0.0531
128 | CTGCAGTA | -0.353
129 | GAACCGAC | 0.286
130 | CCCGAGTC | 0.395

Row | Sequence | PBM E-score
131 | CCCTAAGG | -0.232
132 | ACGCCGAG | 0.352
133 | AAAGGAGT | 0.0609
134 | CTCCGACA | 0.227
135 | GTCGGATA | 0.463
136 | CTTAGAAG | -0.29
137 | CTTTCCGA | 0.463
138 | ATACATGA | -0.212
139 | TCATTGCA | -0.328
140 | ATCGGCGG | 0.327
141 | ATCGACGC | -0.126
142 | ACGCAAAT | -0.00753
143 | TCCGCAGA | 0.0922
144 | CGGTCCCC | 0.141
145 | AATCGGGC | 0.159
146 | GGATCACA | 0.228
147 | GAACCACC | 0.218
148 | ATGCTGAG | -0.229
149 | ATCGGGGA | 0.243
150 | CATTCCGC | 0.175
151 | CTATCCCA | -0.135
152 | CACGGATC | 0.35
153 | ATCCTAGG | -0.0251
154 | GTTCCCAA | -0.009
155 | GGGACCGA | 0.265
156 | TCGGTTAA | 0.44

Row | Sequence | PBM E-score
157 | AACCCGAG | 0.406
158 | AATACTGG | -0.159
159 | CTTCGAAA | -0.2
160 | GACGGATA | 0.385
161 | AATTCCGC | 0.246
162 | ACCGGCAA | 0.229
163 | TCAGATAA | -0.0704
164 | ACCCCTAT | -0.143
165 | ATTAACCA | -0.136
166 | GCTGCCGA | 0.378
167 | ATCGGACA | 0.196
168 | CGAACCGC | 0.0494
169 | CCACTCTC | 0.0625
170 | GCGATCTA | -0.0238
171 | AGTTCGCA | -0.158
172 | ATCTCGGA | 0.461
173 | GTTCGGTA | 0.425
174 | CCGAGATC | 0.435
175 | CAAAATTC | 0.165
176 | ACGGGAAG | 0.232
177 | CCCGAGTA | 0.383
178 | AACCGGAA | 0.377
179 | ATAGTCGC | -0.076
180 | AGTTTCGG | 0.412
181 | CTCTTAAC | -0.0542
182 | TAATCGGA | 0.324

Row | Sequence | PBM E-score
183 | CGGTGGCC | 0.114
184 | CATCTGTC | 0.0312
185 | CAATAGGC | -0.0832
186 | CAGTCCCC | -0.362
187 | ATGCCGTG | 0.00847
188 | GCCGAACC | 0.395
189 | ACCATCCC | 0.0842
190 | CTACAGTA | -0.139
191 | TCCGAGAA | 0.455
192 | ACTTTCCG | 0.383
193 | CGGACAGA | 0.129
194 | GACCGAAA | 0.255
195 | ACCTGCAC | -0.0938
196 | TGCCGACA | 0.359
197 | ACGTTCCT | -0.168
198 | AGGCTCGA | -0.126
199 | AACATTCA | -0.00804
200 | CCGAGCAA | 0.406
201 | ATCGGAAC | 0.428
202 | AACTAACT | 0.0909
203 | ACTTCCCG | 0.354
204 | AGGAAGTC | -0.19
205 | CTCTGAAC | -0.174
206 | ATTATGGG | -0.0331
207 | ACTTCGGA | 0.458
208 | GTAGCCGA | 0.4

Row | Sequence | PBM E-score
209 | GGGTCTCA | 8e-05
210 | GTCGGGGA | 0.225
211 | CCAGACGG | -0.0564
212 | GATAAGCA | 0.136
213 | AAAGCTCA | -0.202
214 | CCTTCGAA | -0.117
215 | AAAAACCT | 0.0896
216 | GCGGTGCA | -0.283
217 | AAATCTAT | -0.00166
218 | GACGCGAC | -0.068
219 | CCCGAATA | 0.397
220 | ACCCGAAA | 0.435
221 | AGCATCCG | 0.419
222 | AAAAGGAG | -0.0435
223 | TCCGGAGA | 0.335
224 | ACGAAATC | -0.0845
225 | CTTACCGC | 0.119
226 | CCGAGGTA | 0.401
227 | TCGGATCA | 0.46
228 | CACCCGAA | 0.436
